Laboratory results published in PubChem BioAssay (NCATS).
Results filed as inconclusive are left out. Unmarked numbers belong to inactive results. Active and inactive are the calls of the source. Calls follow the shape of the dose curve; as a rule, active = well fitted cell-killing curve with a large enough effect; inconclusive = small, poorly fitted or top-dose-only effect, or effect the other way; inactive = no such curve, though single readings can be large or run the other way.

Columns and labels:
[1] = Viability qHTS for spleen associated tyrosine kinase inhibitor (SYKi) naive MV4-11 cells (AID 1963823); also: nearly all actives have a fitted effect of over 40% in size
In short: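 SYKi-naive MV4-11 AML cells, 500 per well, were exposed to library compounds for 72 hr at 37 C, 5% CO2. Viability was then read by CellTiter-Glo luminescence after 10 min at room temperature.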

[2] = Viability qHTS for spleen associated tyrosine kinase inhibitor (SYKi) drug resistant MV4-11 cells (AID 1963824); also: nearly all actives have a fitted effect of over 35% in size
In short: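 CellTiter-Glo luminescence, read 10 min after reagent addition, reports viability after a 72 hr compound exposure. Cells are an MV4-11 line made resistant to SYK inhibition, seeded at 500 per well onto compound-containing plates.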
Potency is read from the fitted curve at half-maximal effect.

Structure (SMILES)	Potency [1]	Potency [2]	viability (% of control) [1]	viability, % of control [2]
CC1(C)SC2C(NC(=O)[C@H](C(=O)O)c3ccsc3)C(=O)N2C1C(=O)O (stereo partly specified)	inactive	inactive		
CC1(C)CC[C@]2(C(=O)O)[C@H](O)C[C@]3(C)C(=CCC4[C@@]5(C)CC[C@H](O[C@@H]6O[C@H](CO[C@@H]7OC[C@H](O)[C@H](O)[C@H]7O[C@@H]7OC[C@@H](O)[C@H](O)[C@H]7O)[C@@H](O)[C@H](O)[C@H]6O[C@@H]6O[C@H](CO)[C@@H](O)[C@H](O)[C@H]6O)C(C)(C)C5CC[C@]43C)[C@@H]2C1 (stereo partly specified)			92.2% [at 9.25 µM]	103% [at 9.25 µM]
C/C=C(\C)C(=O)OCC1OC(OC2OC(COC(=O)/C(C)=C/C)C(OC3OC(CO)C(OC(=O)/C(C)=C/C)C(OC(=O)/C(C)=C/C)C3O)C(O)C2O)C(O)C(O)C1OC1OC(CO)C(OC(=O)/C(C)=C/C)C(OC(=O)/C(C)=C/C)C1O (stereo unspecified)			65% [at 9.25 µM]	58.7% [at 9.25 µM]
C=C1CCC2C(C)(C(=O)O)CC(O)CC2(C)C1CC/C(C)=C/C(=O)O (stereo unspecified)	inactive	inactive		
O=c1cc(-c2cccc(O)c2)oc2c(O)c(O)ccc12	14.6 µM (active)	16.4 µM (active)		
CN(Cc1ccc(C(=O)O)cc1)c1ccc(OCc2c(-c3c(Cl)cccc3Cl)noc2C2CC2)nc1C(F)(F)F	20.6 µM (active)	16.4 µM (active)		
CC/C=C\C[C@H]1C(=O)C=C[C@@H]1CCCCCCCC(=O)O	16.4 µM (active)	23.1 µM (active)		
N#CCc1ccc(O)cc1O[C@@H]1O[C@H](CO)[C@@H](O)[C@H](O)[C@H]1O	inactive	inactive		
